# In PMC5540273 (PLoS ONE, 2017):
# Like-named read-outs stand apart in the source and are kept apart here.
# Legend:
# Conditions in all cases: n = 1
# [1] = test system: KIT
# [2] = test system: LATS1
# [3] = test system: LATS2
# [4] = test system: LCK
# [5] = test system: LIMK1
# [6] = test system: LIMK2
# [7] = test system: T1, LKB1
# T1 construct: gene STK11
# [8] = test system: T2, LOK
# T2 construct: gene STK10
# [9] = test system: LRRK2
# [10] = test system: LTK
# [11] = concentration: 1 μM, replicates: in singlicate
# 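Further: KINOMEscan kinase panel screen.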
Compound,%Inh ([1]; 1 µM) [%],%Inh ([2]; 1 µM) [%],%Inh ([3]; 1 µM) [%],%Inh ([4]; 1 µM) [%],%Inh ([5]; 1 µM) [%],%Inh ([6]; 1 µM) [%],%Inh ([7]; 1 µM) [%],%Inh ([8]; 1 µM) [%],%Inh ([9]; 1 µM) [%],%Inh ([10]; 1 µM) [%],"%Inh [1, 11] [%]","%Inh [2, 11] [%]","%Inh [3, 11] [%]","%Inh [4, 11] [%]","%Inh [5, 11] [%]","%Inh [6, 11] [%]","%Inh [7, 11] [%]","%Inh [8, 11] [%]","%Inh [9, 11] [%]","%Inh [10, 11] [%]"
Cc1ccc(NC(=O)Nc2cccc(C(F)(F)F)c2)cc1 [GSK955403],91.4,0,20,6,0,10,16,0,0,0,–,–,–,–,–,–,–,–,–,–
Cc1ccc(-c2cc(-c3c[nH]nc3-c3ccccn3)ccn2)cc1 [GW684088],–,–,–,–,–,–,–,–,–,–,23,0,6,7,0,17,12,0,0,0
Clc1cc(Cl)cc(Nc2ccnc(Nc3cc(Cl)cc(Cl)c3)n2)c1 [GSK175726],–,–,–,–,–,–,–,–,–,–,40,0,17,27,10,31,14,0,0,0
COc1ccc(Nc2nccc(NCCNC(=O)Nc3ccccc3F)n2)cc1 [GSK1379901],–,–,–,–,–,–,–,–,–,–,57,44,0,20,4,3,0,0,0,0
Cl.c1ccc(-c2n[nH]cc2-c2ccnc(-c3ccc(CN4CCOCC4)cc3)c2)nc1 [GW776245],–,–,–,–,–,–,–,–,–,–,8,3,0,0,5,19,18,0,0,28
C[C@@H]1CCCCN1c1cc(-c2ccc3c(N)n[nH]c3c2)nc(N)n1 [GSK2258759],–,–,–,–,–,–,–,–,–,–,4,23,14,0,0,19,0,0,0,0
COc1cccc(NC(=O)NC2CCN(c3ccnc(Nc4ccc(F)cc4)n3)C2)c1 (centres unmarked) [GSK1379721],–,–,–,–,–,–,–,–,–,–,63,0,0,1,0,5,25,0,0,0
O=c1cc(N2CCOCC2)nc2n(Cc3cccc(Cl)c3Cl)ccn12 [GSK2286295],–,–,–,–,–,–,–,–,–,–,32,0,13,9,0,0,0,0,31,0
CCn1c(-c2cccnc2O)nc2cnccc21 [SB-736715],–,–,–,–,–,–,–,–,–,–,0,0,0,0,0,0,27,0,0,0
Cc1ccccc1-n1cnc2c(N)ncnc21 [SKF-97510],–,–,–,–,–,–,–,–,–,–,0,0,3,100,16,15,0,0,0,0
COc1cc2nccc(Nc3ccc(NC(=O)c4ccc(C)cc4)c(O)c3)c2cc1OC.Cl [GW440132],–,–,–,–,–,–,–,–,–,–,38,0,0,83,4,1,2,0,28,0
COC(=O)c1c(-c2ccccc2)c2cc(OC)ccc2c(=O)n1Cc1ccccc1,–,–,–,–,–,–,–,–,–,–,93.3,31,0,0,0,0,8,9,0,11
Cc1cccc(-c2nc(C)cc(Nc3ccncc3)n2)n1 [GSK257997],–,–,–,–,–,–,–,–,–,–,17,0,0,34,11,19,8,0,0,16
Fc1cc(Cl)ccc1Nc1ccnc2cc(I)ccc12 [GW551191],–,–,–,–,–,–,–,–,–,–,49,0,0,24,0,0,0,0,37,13
Nc1nc(-c2nccs2)c(-c2ccnc3ccccc23)s1 [GW693542],–,–,–,–,–,–,–,–,–,–,0,22,0,13,6,0,0,0,19,4
CC(=O)Nc1nc2cnc(Nc3cc(NC(=O)c4cccc(CCC#N)c4)ccc3C)nc2s1,–,–,–,–,–,–,–,–,–,–,99.7,21,29,27,0,0,0,0,0,0
Fc1cc(Cl)ccc1Nc1ccnc2cc(-c3ccc(CN4CCCCC4)o3)ccc12 [GW560116],–,–,–,–,–,–,–,–,–,–,61,3,0,35,0,0,0,0,0,8
